A selection: hits, their analogues and other compounds. The true share with any hit is near 4.1%.
AmpC detergent = AmpC beta-lactamase inhibition with detergent present; AmpC hydrolysis of nitrocefin, absorbance 480 nm, 0.01% Triton; Potency, µM (doses to about 114 µM), inactives show at the highest dose activity change, negative = inhibition, usual class: inhibitors; 370,000 compounds, 0.041% hits; P00811;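 also: 0% = no-compound wells and -100% = no-enzyme wells; nearly all actives have a fitted effect of over 25% in size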
Target sequence (P00811 whole entry, looked up): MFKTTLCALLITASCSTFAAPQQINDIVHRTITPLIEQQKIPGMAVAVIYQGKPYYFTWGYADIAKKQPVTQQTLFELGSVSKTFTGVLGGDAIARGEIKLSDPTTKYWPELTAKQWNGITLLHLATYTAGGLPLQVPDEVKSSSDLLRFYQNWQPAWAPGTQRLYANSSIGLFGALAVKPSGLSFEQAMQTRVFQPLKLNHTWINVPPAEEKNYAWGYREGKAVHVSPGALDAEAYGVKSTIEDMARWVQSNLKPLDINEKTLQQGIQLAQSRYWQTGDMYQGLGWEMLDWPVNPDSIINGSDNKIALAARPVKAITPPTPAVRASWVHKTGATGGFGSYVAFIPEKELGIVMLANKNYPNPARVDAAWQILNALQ
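AmpC (5.3 nM in the dispensed reagent) in 20 mM phosphate pH 7.0 with 0.01% (detergent screen) or 0.0001% Triton X-100 was preincubated with compounds for 15 min at room temperature. Nitrocefin was then added from an 800 uM solution, and hydrolysis was followed at 480 nm.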
Sm TGR inh = S. mansoni TGR enzyme inhibition; Q962Y6; purified TGR, DTNB reduction, TNB absorbance 405 nm; Potency, µM (highest dose often 114 µM), inactives show at the highest dose activity change, negative = inhibition, actives largely listed as inhibitors; 360,000 compounds, 3% hits; also: nearly all actives have a fitted effect of over 60% in size
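Kinetic colorimetric format: TGR-catalysed, NADPH-driven DTNB reduction monitored via TNB absorbance. Enzyme dispensed at 20 nM; compound exposure 15 min at room temperature before reaction start.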
AMA1 RON2 block = disrupts binding of P. falciparum AMA1 to RON2; AlphaScreen AMA1-biotinylated RON2 peptide binding; Potency, µM (top dose mostly 58.2 µM), for inactives: at the highest dose activity change, negative = inhibition, hits mostly inhibitors; 360,000 compounds, 0.2% hits; AID 720542;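 also: 0% = vehicle wells and -100% = peptide control; nearly all actives have a fitted effect of over 45% in size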
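AMA1 (3D7) with his tag at 25 nM final met compounds first, then biotinylated RON2 peptide at 25 nM; detection used donor plus acceptor beads, 10 µg/mL apiece, read by AlphaScreen after 30 min at room temperature.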
FMDV antiviral = blocks foot and mouth disease virus. FMDV antiviral cell-based qHTS. Potency, µM (top dose mostly 57.9 µM), for the others: at the top dose activity change, negative = inhibition, actives largely listed as inhibitors. 410,000 compounds, 1.2% hits. AID 1159524; calls by dose curve; tested in HEK293T cells; also: read-out not given here; nearly all actives have a fitted effect of over 45% in size
AmpC inh no detg = inhibitors of E. coli AmpC beta-lactamase without detergent; P00811; AmpC nitrocefin hydrolysis, absorbance 480 nm, 0.0001% Triton; Potency, µM (series often up to 57.1 µM), inactives show top-dose activity change, negative = inhibition, actives largely listed as inhibitors; 330,000 compounds, 0.52% hits; AID 485341;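 also: plate controls were no compound for no effect and no enzyme for full effect; nearly all actives have a fitted effect of over 20% in size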
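20 mM phosphate pH 7.0 + 0.01% (detergent screen) or 0.0001% Triton X-100; 5.3 nM AmpC reagent; cpd preinc 15 min RT; nitrocefin (800 uM stock) to start; A480 q20 s × 4 min; Activity was normalised to no-enzyme and no-compound control wells.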
Starred values were filed as active, the others as inactive; [ ] = remark or other dose. Unless noted, calls follow the shape of the dose curve; as a rule, active = well fitted curve in the direction sought with a large enough effect; inconclusive = small, poorly fitted or top-dose-only effect, or another doubt; inactive = no such curve, though single readings can be large; an effect the other way counts as inactive or inconclusive. Unless noted, % is scaled to controls: 0 for no effect and ±100 for the full control effect; potency is read from the fitted curve at half-maximal effect.

Clc1ccc(C=NN2CCCCCC2)cc1Cl was read as AMA1 RON2 block -28% and FMDV antiviral 20%.
`CCCNC(=O)c1n[nH]c(=O)c2ccccc12` gave AmpC detergent -12%, Sm TGR inh -13%, AMA1 RON2 block -1%, FMDV antiviral -15% and AmpC inh no detg -3%.
For O=C1C2C3C=CC(C4CC34)C2C(=O)N1Cc1ccco1 (stereo not given) the results were AmpC detergent 2%, Sm TGR inh 50µM*, AMA1 RON2 block 15%[11.6 µM], FMDV antiviral -22% and AmpC inh no detg -9%.
`O=C(CN1C(=O)CC(c2ccco2)Sc2ccccc21)NCC1CCCO1` (stereo not given) gave AmpC detergent -1%, Sm TGR inh 13µM*, AMA1 RON2 block -5%, FMDV antiviral 7% and AmpC inh no detg 43%.
Screening COc1ccc(C2=Nn3c(nnc3-c3ccccc3Cl)SC2)cc1OC1CCCC1 returned FMDV antiviral 32µM* and AmpC inh no detg 10%.
`COc1ccc(NC(=O)/C=C/c2cccc(F)c2)cn1` gave AmpC detergent inconclusive, Sm TGR inh -1%, AMA1 RON2 block 2%, FMDV antiviral -22% and AmpC inh no detg -10%.
Screening S=C(Nc1ccc(Cl)cc1)NC1CCCCC1 returned AmpC detergent 6%, Sm TGR inh -4%, AMA1 RON2 block -13%, FMDV antiviral 70% and AmpC inh no detg -33%.
Screening c1ccc(C2[C@H]3CN(CC4CCCCC4)[C@H](c4ccccc4)C34CC2(c2cccnc2)C4)cc1 (stereo not given in full) returned AmpC detergent -4%, Sm TGR inh 45µM*, AMA1 RON2 block -1%, FMDV antiviral -5% and AmpC inh no detg 7%.
COc1ccc(Cl)cc1NC(=O)c1c(NCc2ccc(C)o2)sc2c1CCCCC2 was read as AmpC detergent 3%, Sm TGR inh 3.5µM* and FMDV antiviral 0%.
Screening CS(=O)(=O)c1nc(-c2ccccc2)cc(C(F)(F)F)n1 returned AmpC detergent inconclusive, Sm TGR inh 10µM*, AMA1 RON2 block -8%, FMDV antiviral 7.9µM* and AmpC inh no detg -13%.
For Cc1ccc(CN(Cc2cccnc2)C(=O)CN2C(=O)COc3ccccc32)o1 the results were AmpC detergent -11%, Sm TGR inh 10µM*, AMA1 RON2 block 2%, FMDV antiviral -12% and AmpC inh no detg 12%.
Screening O=C(CN(c1cc(C(F)(F)F)ccc1Cl)S(=O)(=O)c1ccccc1)NCCc1ccccc1 returned AmpC detergent 6%, Sm TGR inh 12% and FMDV antiviral 13%.
For Cc1cc(C)cc(-n2c3nc4ccccc4nc3c3c(=O)n(Cc4ccco4)cnc32)c1 the results were AmpC detergent -10%, Sm TGR inh 16µM*, AMA1 RON2 block -6%, FMDV antiviral inconclusive and AmpC inh no detg 102%.
For Cc1ccc(NCc2ccc(O)c3ncccc23)cc1 the results were AmpC detergent 7%, Sm TGR inh inconclusive, AMA1 RON2 block 14%, FMDV antiviral -5% and AmpC inh no detg -23%.
For Cc1ccc(OC(=O)CN2C(=O)c3ccccc3C2=O)cc1C the results were AmpC detergent 2%, Sm TGR inh -4%, AMA1 RON2 block 0%, FMDV antiviral -12% and AmpC inh no detg -11%.
For COCCn1c(CN2CCN(C(c3ccccc3)c3ccccc3)CC2)nc2c1c(=O)n(C)c(=O)n2C the results were AmpC detergent -9%, Sm TGR inh -14%, AMA1 RON2 block -2%, FMDV antiviral -17% and AmpC inh no detg 41%.
Screening Cc1oc(-c2ccc(Cl)cc2)nc1CS(=O)CC(=O)NCc1ccccn1 (stereo not given) returned AmpC detergent 2%, Sm TGR inh 40µM*, AMA1 RON2 block 84%, FMDV antiviral -11% and AmpC inh no detg 36%.
`COc1ccc(N2C(=O)C3CC(C)=C(C)CC3C2=O)c(OC)c1` (stereo not given) gave AmpC detergent inconclusive, Sm TGR inh 3%, AMA1 RON2 block 4%, FMDV antiviral -22% and AmpC inh no detg -6%.
COc1ccc(C)cc1NC(=O)Cn1cc(S(=O)(=O)Cc2ccccc2Cl)c2ccccc21 was read as AmpC detergent 15%, Sm TGR inh -3% and FMDV antiviral 1%.
For CCCNS(=O)(=O)c1ccc(CCC(=O)Nc2ccc3c(c2)OCO3)cc1 the results were AmpC detergent -12%, Sm TGR inh 2%, AMA1 RON2 block -1%, FMDV antiviral 38% and AmpC inh no detg -27%.
For O=[N+]([O-])c1cccc(C2Nc3cccc4cccc(c34)N2)c1 the results were AmpC detergent -12%, Sm TGR inh 35µM*, AMA1 RON2 block -2%, FMDV antiviral -11% and AmpC inh no detg -42%.
COC(=O)c1ccccc1OCCCCN1CC(C)OC(C)C1 (stereo not given) was read as AmpC detergent 7%, Sm TGR inh 3%, AMA1 RON2 block -5%, FMDV antiviral -13% and AmpC inh no detg -26%.
For COc1ccc(C(=O)C(OC(=O)c2ccccc2)c2ccccc2)cc1 (stereo not given) the results were AmpC detergent 2%, Sm TGR inh 16%, AMA1 RON2 block -6%, FMDV antiviral 79% and AmpC inh no detg 9%.
For CCOc1ccccc1C(=O)Nc1cc2c(cc1N1CCCCC1)n(C)c(=O)n2C the results were AmpC detergent 3%, Sm TGR inh 1% and FMDV antiviral -12%.
`O=C(Nc1cccc(C(=O)OCc2cc(=O)n3c4c(sc3n2)CCCC4)c1)c1ccc(Cl)cc1` gave AmpC detergent 15%, Sm TGR inh 2% and FMDV antiviral -19%.
Screening Cc1c(C(=O)NCCC2=CCCCC2)oc2ccc(S(=O)(=O)N3CCOCC3)cc12 returned AmpC detergent inconclusive, Sm TGR inh 0%, AMA1 RON2 block -8%, FMDV antiviral 14µM* and AmpC inh no detg 97%.
For COc1ccc(S(=O)(=O)NCC(c2cccs2)S(=O)(=O)c2ccccc2)cc1OC (stereo not given) the results were AmpC detergent 0%, Sm TGR inh 1µM* and FMDV antiviral 48%.
O=C1CC(N2CCN(c3ccc(F)cc3)CC2)C(=O)N1Cc1ccc(N2CCCC2=O)cc1 (stereo not given) was read as AmpC detergent -10%, Sm TGR inh 45µM*, AMA1 RON2 block 14%, FMDV antiviral inconclusive and AmpC inh no detg 9%.
`Cc1ccc(SCC(=O)OCC(=O)N2CCN(C(=O)c3ccco3)CC2)c(C)c1` gave AmpC detergent -18%, Sm TGR inh 45µM*, AMA1 RON2 block -10%, FMDV antiviral -6% and AmpC inh no detg 66%.
For CCc1ccc(-n2c(=O)c3c4c(sc3n(CC(=O)c3ccc(Br)cc3)c2=O)CCC4)cc1 the results were AmpC detergent 4%, Sm TGR inh -13% and FMDV antiviral 6%.
`Cc1ccc2c(c1)cc(CN(C)Cc1nc(C)cs1)c(=O)n2C` gave FMDV antiviral 6%.
